# About 83,000 compounds went through this panel and 20% of them were active in at least one assay; those are over-represented in the sample as a whole.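 Treatment: one concentration, 48 hours, 96-well format. Scoring: percent growth, with anything below 10 considered active.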 Unmarked numbers belong to inactive results. Activity calls are given as the source filed them.
# Experiments:
# Assay in all cases: NCI-60 one-dose screen, 48 h (100 = growth as untreated, 0 = no growth, -100 = all killed)
# Conditions in all cases: 10 µM
# T-47D breast = test system: T-47D breast
# BT-549 breast = test system: BT-549 breast
# MDA-MB-435 melanoma = test system: MDA-MB-435 melanoma
# SW-620 colon = test system: SW-620 colon
# MCF7 breast = test system: MCF7 breast
# HCT-116 colon = test system: HCT-116 colon
# HCC-2998 colon = test system: HCC-2998 colon
# KM12 colon = test system: KM12 colon
SMILES,growth (T-47D breast),growth (BT-549 breast),growth (MDA-MB-435 melanoma),growth (SW-620 colon),growth (MCF7 breast),growth (HCT-116 colon),growth (HCC-2998 colon),growth (KM12 colon)
Cc1cc(OI)c(C(C)C)cc1-c1cc(C(C)C)c(OI)cc1C,81.6%,111%,112%,113%,92.6%,101%,105%,101%
O=C1/C(=C/c2ccc(O)cc2O)N=C2SCCCN12,85%,96.9%,99.2%,107%,108%,99.5%,119%,91.3%
COc1cc(-c2nc3ccccc3[nH]2)ccc1OCC(=O)N=Nc1c(O)[nH]c2ccccc12,32.6%,104%,79.1%,64.8%,28%,31.6%,96.1%,27%
COc1ccc(NC(=O)c2sc3nc4c(cc3c2N)C(O)CCC4)cc1 (centres undefined),93.9%,97.4%,84.6%,95.8%,89.6%,104%,113%,98%
Cc1nn2c(/C=C3/C(=O)Nc4ccc(Cl)cc43)c(-c3ccccc3)nc2s1,-1.58% (active),48.8%,44.4%,44.2%,38.5%,7.12% (active),102%,59.1%
CCOCC[P+](c1ccccc1)(c1ccccc1)c1ccccc1,18%,36.9%,28.8%,60%,31.1%,38.1%,31.7%,25.8%
O=C(Nc1cccc(Cl)c1)Nc1cc2ncncc2cc1OCc1cccc(F)c1,-5.19% (active),44.8%,0.458% (active),23.9%,6.04% (active),8.63% (active),35.7%,9.08% (active)
COc1cc(C(c2c[nH]c3ccccc23)N2CCCC2)ccc1OCc1ccccc1 (centres undefined),81.5%,-2.45% (active),96.8%,98.9%,83.4%,69%,96.2%,92.2%
O/N=C1\CCC2CCCCC2C1 (centres undefined),94%,105%,104%,109%,93%,103%,106%,106%
CS(=O)(=O)Nc1ccc([N+](=O)[O-])cc1Oc1ccccc1,84%,109%,101%,104%,102%,100%,93%,94.5%
O=C1NN(c2ccccc2)C(c2cccnc2)=N/C1=C\c1cccnc1,96.7%,101%,92.4%,110%,92.1%,91.9%,99%,95%
CNC(=O)c1cc(Oc2ccc(NC(=O)Nc3ccc(Cl)c(OC(C)C)c3)c(F)c2)ccn1,9.9% (active),75.1%,43.2%,68.2%,31%,30.4%,66.7%,24.4%
CCc1c(C)[nH]c(=O)c(C(N)=O)c1C#N,94.1%,97.4%,101%,97.7%,97%,95.7%,87.7%,106%
Oc1cc(O)c(Br)cc1Br,90.2%,93.8%,101%,105%,91.3%,97.3%,94.6%,101%
CCCCn1c(=O)[nH]c2c(c1=O)C(c1ccc(Cl)cc1)c1c([nH]c(=O)n(CCCC)c1=O)N2,73.3%,100%,103%,101%,88.2%,96.6%,103%,102%
Cc1ccc(S(=O)(=O)Oc2ccccc2-c2ccccc2)cc1,37.1%,44.3%,-41.5% (active),20.8%,15.9%,14.6%,46.3%,15.6%
O=C(COCc1c(-c2ccccc2)no[n+]1[O-])Nc1nc(-c2ccc(Cl)cc2)cs1,103%,102%,111%,101%,96.3%,104%,104%,101%

SMILES,growth (T-47D breast),growth (BT-549 breast),growth (MDA-MB-435 melanoma),growth (SW-620 colon),growth (MCF7 breast),growth (HCT-116 colon),growth (HCC-2998 colon),growth (KM12 colon)
COc1cc(C2CC(=O)Nc3c2c(C)nn3-c2nc3ccccc3[nH]2)cc(OC)c1O (centres undefined),83.5%,46.2%,23%,45.7%,56.9%,68.4%,88.9%,45.7%
CC(C)/C=N/NC(N)=S,45.6%,105%,86.4%,76.4%,8.48% (active),8.16% (active),96.4%,112%
CCCCCCCCCCCCCCCCCBr,95.6%,112%,99.6%,107%,101%,105%,96.2%,113%
N#Cc1ccc(-n2cnc(NC(=O)[C@H]3CCN(C#N)C3)c2)cc1,-9.28% (active),18.5%,16.2%,16.6%,4.82% (active),5.34% (active),38.5%,8.31% (active)
COc1cc(/C=C/C(=O)c2cc(-c3ccccc3)ccc2O)cc(OC)c1OC,43.4%,88.8%,55.4%,81.9%,47%,61.3%,97%,78.6%
CCCC(C)c1ccc(OCCCCCCN2CCNCC2)cc1 (centres undefined),-12.7% (active),76.5%,28.9%,-16.6% (active),-23.2% (active),-6% (active),-71.4% (active),15.1%
CCc1ccc(-c2nnc(COc3ccc(-c4nc5cc(Cl)c(Cl)cc5[nH]4)cc3OC)o2)cc1,43.6%,105%,65.2%,53%,15.4%,1.36% (active),82.8%,44.1%
O=[N+]([O-])C1CC2C=CC1C2 (centres undefined),93%,97.3%,92.7%,103%,92.1%,107%,102%,104%
C=C1C(=O)O[C@H]2[C@H]1CC/C(COC(=O)OCCCCCOC(=O)OC/C1=C/CC[C@@]3(C)O[C@H]3[C@H]3OC(=O)C(=C)[C@@H]3CC1)=C\CC[C@@]1(C)O[C@@H]21,-45% (active),-72.7% (active),-13% (active),-54.3% (active),-75.8% (active),-95.9% (active),-60.8% (active),5.59% (active)
CCN(CC)CC(O)Cc1ccc(OC)cc1 (centres undefined),104%,121%,102%,114%,111%,111%,111%,116%
N#CC1C=Cc2c(ccc3ccccc23)N1C(=O)c1ccccc1 (centres undefined),56.7%,33.5%,-31.4% (active),21.8%,21.5%,12%,10.3%,-6.86% (active)
COC(=O)[C@]12CC[C@@H](C)[C@H](C)[C@@H]1C1=CC[C@@H]3[C@@]4(C)C/C(=N\O)[C@H](O)[C@@]5(C)COC(=C45)C[C@@]3(C)[C@]1(C)CC2,-84.6% (active),-79.8% (active),-84% (active),-64.5% (active),-71.1% (active),-84.8% (active),-89.4% (active),-80.9% (active)
COc1ccc(-c2nnc(COc3ccc(NC(=O)Nc4ccccc4)cc3F)o2)cc1,62.1%,79.6%,92.3%,102%,90.3%,69.8%,103%,68.5%
Nc1nsc(C(=O)c2ccc(O)cc2)n1,94.2%,102%,104%,108%,99.3%,94.8%,98.7%,100%
O=C1/C(=C/c2ccc(O)cc2)Cc2ccc(Cl)cc21,80.4%,59%,78%,98.7%,58.8%,88.4%,115%,87.6%
Nc1ccc(C2=CC(c3ccc(Cl)cc3)N3C=CSC3=N2)cc1 (centres undefined),-11% (active),-50.7% (active),-65.7% (active),-60.5% (active),-32.1% (active),-89.3% (active),-95.7% (active),-41.4% (active)
